Experimental data published in PMC5540273 (PLoS ONE, 2017).
Like-named read-outs stand apart in the source and are kept apart here.

How the values were obtained:
Details in all cases: n = 1
PAK6 = system: PAK6
PAK7 = system: PAK7
PCTK1 = system: T1, PCTK1
T1 construct: gene CDK16

PCTK2 = system: T2, PCTK2
T2 construct: gene CDK17

PCTK3 = system: T3, PCTK3
T3 construct: gene CDK18

PDGFRA = system: PDGFRA
PDGFRB = system: PDGFRB
PDPK1 = system: PDPK1
PFTAIRE2 = system: PFTAIRE2
PFTK1 = system: T4, PFTK1
T4 construct: gene CDK14

[1] = concentration: 1 μM, replicates: in singlicate
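Note: KINOMEscan kinase panel screen.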

## O=C1NC(=O)C(N2CCc3ccccc32)=C1c1ccccc1Cl [SB-373598]
PAK6; [1]
  %Inh: 55%
PAK7; [1]
  %Inh: 0%
PCTK1; [1]
  %Inh: 3%
PCTK2; [1]
  %Inh: 1%
PCTK3; [1]
  %Inh: 17%
PDGFRA; [1]
  %Inh: 0%
PDGFRB; [1]
  %Inh: 4%
PDPK1; [1]
  %Inh: 32%
PFTAIRE2; [1]
  %Inh: 9%
PFTK1; [1]
  %Inh: 0%

## O=C(Nc1ccccc1)Nc1cccc(Oc2ccc3nccn3n2)c1
PAK6; [1]
  %Inh: 0%
PAK7; [1]
  %Inh: 29%
PCTK1; [1]
  %Inh: 0%
PCTK2; [1]
  %Inh: 5%
PCTK3; [1]
  %Inh: 0%
PDGFRA; [1]
  %Inh: 98.9%
PDGFRB; [1]
  %Inh: 100%
PDPK1; [1]
  %Inh: 0%
PFTAIRE2; [1]
  %Inh: 57%
PFTK1; [1]
  %Inh: 0%

## Cc1cccc(-c2nc(-c3ccc(S(C)(=O)=O)cc3)sc2-c2ccnc(NCCc3ccccc3)c2)c1
PAK6; [1]
  %Inh: 5%
PAK7; [1]
  %Inh: 5%
PCTK1; [1]
  %Inh: 15%
PCTK2; [1]
  %Inh: 3%
PCTK3; [1]
  %Inh: 0%
PDGFRA; [1]
  %Inh: 89%
PDGFRB; [1]
  %Inh: 100%
PDPK1; [1]
  %Inh: 17%
PFTAIRE2; [1]
  %Inh: 5%
PFTK1; [1]
  %Inh: 0%

## COc1cccc(-c2cc(-c3c[nH]nc3-c3ccccn3)ccn2)c1 [GW680338]
PAK6; [1]
  %Inh: 3%
PAK7; [1]
  %Inh: 9%
PCTK1; [1]
  %Inh: 0%
PCTK2; [1]
  %Inh: 0%
PCTK3; [1]
  %Inh: 8%
PDGFRA; [1]
  %Inh: 0%
PDGFRB; [1]
  %Inh: 8%
PDPK1; [1]
  %Inh: 0%
PFTAIRE2; [1]
  %Inh: 10%
PFTK1; [1]
  %Inh: 1%

## Cc1cccc(-c2nc(Nc3ccc4[nH]ncc4c3)c3ccccc3n2)n1 [GW857175]
PAK6; [1]
  %Inh: 4%
PAK7; [1]
  %Inh: 0%
PCTK1; [1]
  %Inh: 23%
PCTK2; [1]
  %Inh: 2%
PCTK3; [1]
  %Inh: 15%
PDGFRA; [1]
  %Inh: 19%
PDGFRB; [1]
  %Inh: 0%
PDPK1; [1]
  %Inh: 39%
PFTAIRE2; [1]
  %Inh: 0%
PFTK1; [1]
  %Inh: 9%

## Cc1cc(N2Cc3ccccc3C2)nc(Nc2ccc(S(=O)(=O)N3CCOCC3)cc2)n1.Cl [GSK1669917]
PAK6; [1]
  %Inh: 0%
PAK7; [1]
  %Inh: 0%
PCTK1; [1]
  %Inh: 0%
PCTK2; [1]
  %Inh: 0%
PCTK3; [1]
  %Inh: 0%
PDGFRA; [1]
  %Inh: 0%
PDGFRB; [1]
  %Inh: 2%
PDPK1; [1]
  %Inh: 0%
PFTAIRE2; [1]
  %Inh: 0%
PFTK1; [1]
  %Inh: 23%

## Cc1ccc(NC(=O)Nc2cccc(C(F)(F)F)c2)cc1 [GSK955403]
PAK6; 1 µM
  %Inh: 36%
PAK7; 1 µM
  %Inh: 1%
PCTK1; 1 µM
  %Inh: 0%
PCTK2; 1 µM
  %Inh: 2%
PCTK3; 1 µM
  %Inh: 0%
PDGFRA; 1 µM
  %Inh: 0%
PDGFRB; 1 µM
  %Inh: 45%
PDPK1; 1 µM
  %Inh: 14%
PFTAIRE2; 1 µM
  %Inh: 1%
PFTK1; 1 µM
  %Inh: 5%

## CS(=O)(=O)c1ccc(-c2c(-c3ncn[nH]3)sc(N3CCOCC3)c2C#N)cc1
PAK6; [1]
  %Inh: 12%
PAK7; [1]
  %Inh: 0%
PCTK1; [1]
  %Inh: 0%
PCTK2; [1]
  %Inh: 3%
PCTK3; [1]
  %Inh: 14%
PDGFRA; [1]
  %Inh: 6%
PDGFRB; [1]
  %Inh: 20%
PDPK1; [1]
  %Inh: 0%
PFTAIRE2; [1]
  %Inh: 0%
PFTK1; [1]
  %Inh: 13%

## COc1cccc(NC(=O)NC2CCN(c3ccnc(Nc4ccc(F)cc4)n3)C2)c1 (stereo not shown) [GSK1379721]
PAK6; [1]
  %Inh: 0%
PAK7; [1]
  %Inh: 10%
PCTK1; [1]
  %Inh: 1%
PCTK2; [1]
  %Inh: 14%
PCTK3; [1]
  %Inh: 19%
PDGFRA; [1]
  %Inh: 9%
PDGFRB; [1]
  %Inh: 42%
PDPK1; [1]
  %Inh: 0%
PFTAIRE2; [1]
  %Inh: 28%
PFTK1; [1]
  %Inh: 0%

## Cn1cncc1-c1ccc2ncnc(Nc3ccc(OCc4ccccc4)cc3)c2c1 [GW320571]
PAK6; [1]
  %Inh: 0%
PAK7; [1]
  %Inh: 0%
PCTK1; [1]
  %Inh: 0%
PCTK2; [1]
  %Inh: 0%
PCTK3; [1]
  %Inh: 7%
PDGFRA; [1]
  %Inh: 0%
PDGFRB; [1]
  %Inh: 9%
PDPK1; [1]
  %Inh: 9%
PFTAIRE2; [1]
  %Inh: 20%
PFTK1; [1]
  %Inh: 0%

## CCn1c(-c2ccccn2)nc2cnccc21 [SB-736398]
PAK6; [1]
  %Inh: 0%
PAK7; [1]
  %Inh: 0%
PCTK1; [1]
  %Inh: 3%
PCTK2; [1]
  %Inh: 0%
PCTK3; [1]
  %Inh: 17%
PDGFRA; [1]
  %Inh: 0%
PDGFRB; [1]
  %Inh: 0%
PDPK1; [1]
  %Inh: 97%
PFTAIRE2; [1]
  %Inh: 0%
PFTK1; [1]
  %Inh: 16%

## COc1cc2nccc(Nc3ccc(NC(=O)c4ccc(C)cc4)c(O)c3)c2cc1OC.Cl [GW440132]
PAK6; [1]
  %Inh: 0%
PAK7; [1]
  %Inh: 0%
PCTK1; [1]
  %Inh: 4%
PCTK2; [1]
  %Inh: 0%
PCTK3; [1]
  %Inh: 19%
PDGFRA; [1]
  %Inh: 12%
PDGFRB; [1]
  %Inh: 69%
PDPK1; [1]
  %Inh: 0%
PFTAIRE2; [1]
  %Inh: 26%
PFTK1; [1]
  %Inh: 85%

## Cl.c1ccc(-c2n[nH]cc2-c2ccnc(-c3ccc(CN4CCOCC4)cc3)c2)nc1 [GW776245]
PAK6; [1]
  %Inh: 14%
PAK7; [1]
  %Inh: 0%
PCTK1; [1]
  %Inh: 0%
PCTK2; [1]
  %Inh: 11%
PCTK3; [1]
  %Inh: 6%
PDGFRA; [1]
  %Inh: 0%
PDGFRB; [1]
  %Inh: 0%
PDPK1; [1]
  %Inh: 21%
PFTAIRE2; [1]
  %Inh: 19%
PFTK1; [1]
  %Inh: 0%

## CC(C)(C)c1ccc(C(=O)Nc2cn3cc(Cl)ccc3n2)cc1
PAK6; [1]
  %Inh: 0%
PAK7; [1]
  %Inh: 27%
PCTK1; [1]
  %Inh: 0%
PCTK2; [1]
  %Inh: 0%
PCTK3; [1]
  %Inh: 0%
PDGFRA; [1]
  %Inh: 12%
PDGFRB; [1]
  %Inh: 71%
PDPK1; [1]
  %Inh: 0%
PFTAIRE2; [1]
  %Inh: 0%
PFTK1; [1]
  %Inh: 0%

## Cc1ccc(-c2cc(-c3c[nH]nc3-c3ccccn3)ccn2)cc1 [GW684088]
PAK6; [1]
  %Inh: 9%
PAK7; [1]
  %Inh: 19%
PCTK1; [1]
  %Inh: 0%
PCTK2; [1]
  %Inh: 19%
PCTK3; [1]
  %Inh: 40%
PDGFRA; [1]
  %Inh: 7%
PDGFRB; [1]
  %Inh: 22%
PDPK1; [1]
  %Inh: 0%
PFTAIRE2; [1]
  %Inh: 0%
PFTK1; [1]
  %Inh: 32%

## Cc1c(Cn2ccn3c(=O)cc(N4CCOCC4)nc23)cccc1C(F)(F)F [GSK2289044]
PAK6; [1]
  %Inh: 4%
PAK7; [1]
  %Inh: 27%
PCTK1; [1]
  %Inh: 2%
PCTK2; [1]
  %Inh: 0%
PCTK3; [1]
  %Inh: 8%
PDGFRA; [1]
  %Inh: 0%
PDGFRB; [1]
  %Inh: 21%
PDPK1; [1]
  %Inh: 17%
PFTAIRE2; [1]
  %Inh: 17%
PFTK1; [1]
  %Inh: 13%
